This is a sample that favours compounds with a hit; in the whole collection about 2.9% have one here.
ZTA counter = counter-screen for EBNA-1 inhibitors: inhibitors of Epstein-Barr virus ZTA; actives 0.15% (n = 320,000); ZTA-DNA binding, fluorescence polarization; inhibition, % at 11 µM; AID 2234; in the data active = inhibition above about 33%
Target sequence (P03206 whole entry, looked up): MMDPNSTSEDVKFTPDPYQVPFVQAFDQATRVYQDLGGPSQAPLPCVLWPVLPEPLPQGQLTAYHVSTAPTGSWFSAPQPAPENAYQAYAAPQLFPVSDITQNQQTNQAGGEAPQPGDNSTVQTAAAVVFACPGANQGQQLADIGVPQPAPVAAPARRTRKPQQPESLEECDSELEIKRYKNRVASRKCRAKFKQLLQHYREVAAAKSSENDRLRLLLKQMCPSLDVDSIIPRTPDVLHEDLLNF
PAFAH2 inh = PAFAH2 enzyme inhibitors, primary screen, biochemical, fluorescence polarization, human | inhibition, % at 3.39 µM | actives 0.99% (n = 340,000) | recombinant PAFAH2, FP-rhodamine activity probe;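 active = inhibition above the mean over all tested compounds plus 3 SD, cut at about 30% in these data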;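 also: inhibitors block probe labeling of enzyme so polarization drops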
EBNA-1 inh = EBNA-1 DNA-binding inhibitors, primary screen, biochemical, fluorescence polarization. inhibition, % at 14.8 µM. actives 0.34% (n = 300,000); in the data active = inhibition above about 28%
rCAG binder = binders of r(CAG) RNA repeats, primary screen, biochemical, fluorescence. r(CAG) RNA repeat, TO-PRO-1 dye displacement fluorescence. inhibition, % at 3 µM. actives 1.3% (n = 370,000). AID 651821, 2012;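 active = inhibition above the plate cutoff, the mean of all test compounds on that plate plus 3 SD, cut at about 35% in these data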;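 also: higher means more dye released from RNA so lower well fluorescence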
PAFAH1B2 inh = PAFAH1B2 enzyme inhibitors, primary screen, biochemical, fluorescence polarization, human | actives 1.2% (n = 340,000) | Platelet-activating factor acetylhydrolase IB subunit alpha2 (Homo sapiens), P68402 | recombinant PAFAH1B2, FP-rhodamine activity probe | inhibition, % at 3.39 µM;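 active = inhibition above the mean of all tested compounds plus 3 SD, cut at about 24% in these data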
Target sequence (P68402 whole entry, looked up): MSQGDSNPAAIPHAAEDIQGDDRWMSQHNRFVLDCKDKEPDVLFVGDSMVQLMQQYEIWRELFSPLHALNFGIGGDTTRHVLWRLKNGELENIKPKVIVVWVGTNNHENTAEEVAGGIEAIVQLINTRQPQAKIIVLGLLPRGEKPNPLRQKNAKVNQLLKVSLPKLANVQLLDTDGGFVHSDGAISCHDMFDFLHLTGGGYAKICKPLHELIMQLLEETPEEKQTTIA
PAFAH1B3 FP inh = PAFAH1B3 enzyme inhibitors, primary screen, biochemical, fluorescence polarization, human. recombinant PAFAH1B3, FP-rhodamine probe. inhibition, % at 3.39 µM. actives 0.28% (n = 340,000). AID 492972, 2010. Platelet-activating factor acetylhydrolase IB subunit alpha1 (Homo sapiens), Q15102;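 active = inhibition above the screen-wide average of all tested compounds plus 3 SD, cut at about 25% in these data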
rCAG bind conf = small molecules binding CAG repeat RNA – biochemical, fluorescence, confirmation | inhibition, % at 3 µM | r(CAG) RNA repeat, TO-PRO-1 dye displacement fluorescence | shares compounds with rCAG binder | actives 70% (n = 4,300);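 active = inhibition above a per-plate cutoff, the mean inhibition of sample wells plus 3 SD, cut at about 35% in these data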;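 also: loss of TO-PRO-1 fluorescence as compound displaces dye from 1x1 AA loop RNA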
DNA CAG counter = displacement of TO-PRO-1 from CAG DNA duplex, counter-screen for rCAG RNA repeat binder project, biochemical, fluorescence, TO-PRO-1 dye, d(CAG) DNA oligo; shares compounds with rCAG binder; d(CAG) DNA oligo TO-PRO-1 dye displacement; inhibition, % at 3 µM; actives 94% (n = 4,300);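 active = inhibition above its plate's cutoff, the mean test-well inhibition plus 3 SD, cut at about 4.8% in these data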;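 also: hits displace the dye from DNA and so lower well fluorescence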
DNA CAG DR = inhibitors of DNA CAG/GTC TO-PRO-1 complex, dose response, counter-screen for rCAG RNA repeat binder project, biochemical, fluorescence, TO-PRO-1 dye; DNA CAG/GTC duplex TO-PRO-1 dye displacement fluorescence; IC50, µM; actives 20% (n = 250); shares compounds with rCAG binder; in the data active = IC50 below about 10 µM
Hits are given with their value.

Cc1ccc(C(=O)NC(=S)N2CCN(c3ccc([N+](=O)[O-])cc3)CC2)cc1 was read as ZTA counter inactive, PAFAH2 inh inactive, EBNA-1 inh inactive, rCAG binder inactive, PAFAH1B2 inh inactive and PAFAH1B3 FP inh inactive.
For C#CCC1c2ccccc2CCN1CC=C (stereo not drawn) the results were rCAG binder inactive.
Screening O=C(O)CCCCCN1C(=O)/C(=C\c2ccc(-c3ccc(Cl)cc3)o2)SC1=S returned ZTA counter inactive, PAFAH2 inh inactive, EBNA-1 inh inactive, rCAG binder inactive, PAFAH1B2 inh inactive and PAFAH1B3 FP inh inactive.
For CCOc1ccc2oc(C(=O)Nc3nccs3)c(C)c2c1 the results were PAFAH2 inh inactive, rCAG binder inactive, PAFAH1B2 inh inactive and PAFAH1B3 FP inh inactive.
Cc1ccc(OCC(=O)NCCC2=CCCCC2)cc1 was read as ZTA counter inactive, PAFAH2 inh inactive, EBNA-1 inh inactive, rCAG binder inactive, PAFAH1B2 inh inactive and PAFAH1B3 FP inh inactive.
`c1ccc(N2CCN(c3nc(-c4ccccn4)nc4ccccc34)CC2)cc1` gave ZTA counter inactive, PAFAH2 inh inactive, EBNA-1 inh inactive, rCAG binder inactive, PAFAH1B2 inh inactive and PAFAH1B3 FP inh inactive.
`CN(c1ccccc1)S(=O)(=O)c1cccc(NC(=O)c2ccc3ncsc3c2)c1` gave ZTA counter inactive, PAFAH2 inh inactive, EBNA-1 inh inactive, rCAG binder inactive, PAFAH1B2 inh inactive and PAFAH1B3 FP inh inactive.
O=S(=O)(Nc1nc2ccccc2nc1N1CCN(c2ccccn2)CC1)c1ccc(Cl)cc1 was read as PAFAH2 inh inactive, rCAG binder 53.8, PAFAH1B2 inh inactive, PAFAH1B3 FP inh inactive, rCAG bind conf 63.8 and DNA CAG counter 30.7.
`CC[N+](C)(C)CCN(Cc1ccc(Cl)cc1)c1ccccn1` gave ZTA counter inactive, PAFAH2 inh inactive, EBNA-1 inh inactive, rCAG binder inactive, PAFAH1B2 inh inactive and PAFAH1B3 FP inh inactive.
For CCc1ccc(C(=O)/C=C/c2ccc([N+](=O)[O-])o2)cc1 the results were ZTA counter inactive, PAFAH2 inh inactive, EBNA-1 inh inactive, rCAG binder 38, PAFAH1B2 inh inactive, PAFAH1B3 FP inh inactive, rCAG bind conf inactive and DNA CAG counter 11.
For CS(=O)(=O)c1nsc2nc(=O)c(/C=C3\C=Nc4ccccc43)c(N)n12 the results were ZTA counter inactive, PAFAH2 inh inactive, EBNA-1 inh inactive, rCAG binder 44, PAFAH1B2 inh inactive, PAFAH1B3 FP inh inactive, rCAG bind conf 70, DNA CAG counter 31 and DNA CAG DR 8.2.
For O=C(COC(=O)c1ccc(S(=O)(=O)NCc2ccco2)cc1)Nc1ccccc1OC(F)F the results were ZTA counter inactive, PAFAH2 inh inactive, EBNA-1 inh inactive, rCAG binder inactive, PAFAH1B2 inh inactive and PAFAH1B3 FP inh inactive.
For O=C(CCCN1C(=O)/C(=C\c2cccs2)SC1=S)Nc1cccc(C(=O)O)c1 the results were ZTA counter inactive, PAFAH2 inh inactive, EBNA-1 inh inactive, rCAG binder inactive, PAFAH1B2 inh inactive and PAFAH1B3 FP inh inactive.
Screening Cc1ccc(OCC(=O)Nc2sc3c(c2C#N)CC(C)(C)NC3(C)C)cc1 returned ZTA counter inactive, PAFAH2 inh inactive, EBNA-1 inh inactive, rCAG binder inactive, PAFAH1B2 inh inactive and PAFAH1B3 FP inh inactive.
For Cc1ccccc1C(=O)n1ccc2ccc(-c3ccc4ccn(Cc5ccccc5)c4c3)cc21 the results were rCAG binder inactive.
Screening FC(F)(F)Oc1ccc(Cn2ccc3ccc(-c4ccc5ccn(Cc6ccccc6)c5c4)cc32)cc1 returned rCAG binder inactive.
For O=C(/C=C/c1cccs1)NC(=S)Nc1ccc(S(=O)(=O)Nc2ccccc2C(F)(F)F)cc1 the results were ZTA counter inactive, PAFAH2 inh inactive, EBNA-1 inh inactive, rCAG binder 56, PAFAH1B2 inh inactive, PAFAH1B3 FP inh inactive, rCAG bind conf 70, DNA CAG counter 32 and DNA CAG DR inactive.
`CCOc1ccc(N2CSC3=C(C#N)C(c4ccco4)CC(=O)N3C2)cc1` (stereo not drawn) gave ZTA counter inactive, PAFAH2 inh inactive, EBNA-1 inh inactive, rCAG binder 68.5, PAFAH1B2 inh inactive, PAFAH1B3 FP inh inactive, rCAG bind conf 47.6 and DNA CAG counter 17.5.
`CSc1ccc(C(c2c(C(=O)O)[nH]c3ccccc23)c2c(C(=O)O)[nH]c3ccccc23)cc1` gave ZTA counter inactive, PAFAH2 inh inactive, EBNA-1 inh inactive, rCAG binder 89.1, PAFAH1B2 inh 61.7, PAFAH1B3 FP inh inactive, rCAG bind conf 81.7 and DNA CAG counter 49.7.
`CN(c1ccc(Cl)cc1)S(=O)(=O)c1nnc(NC(=O)c2ccco2)s1` gave ZTA counter inactive, PAFAH2 inh inactive, EBNA-1 inh inactive, rCAG binder 39, PAFAH1B2 inh inactive, PAFAH1B3 FP inh inactive, rCAG bind conf inactive and DNA CAG counter 7.4.
Cc1nc2ccccn2c1C(=O)/C=C/c1ccc(F)cc1 was read as ZTA counter inactive, PAFAH2 inh inactive, EBNA-1 inh inactive, rCAG binder inactive, PAFAH1B2 inh inactive and PAFAH1B3 FP inh inactive.
`N=C1/C(=C/c2ccco2)C(=O)N=C2SC(CC(=O)N3CCCC3)=NN12` gave ZTA counter inactive, PAFAH2 inh inactive, EBNA-1 inh inactive, rCAG binder inactive, PAFAH1B2 inh inactive and PAFAH1B3 FP inh inactive.
For O=S(=O)(O)c1cccc(N=Nc2c(O)ccc3ccccc23)c1 the results were ZTA counter inactive, PAFAH2 inh inactive, EBNA-1 inh inactive, rCAG binder 38, PAFAH1B2 inh inactive, PAFAH1B3 FP inh inactive, rCAG bind conf 36 and DNA CAG counter 9.7.
`Oc1ccccc1N=N/C(=N/Nc1ccccc1O)c1ccccc1` gave ZTA counter inactive, PAFAH2 inh inactive, EBNA-1 inh inactive, rCAG binder inactive, PAFAH1B2 inh inactive and PAFAH1B3 FP inh inactive.
Screening CC(=O)N(\C=C/C=C/C=C1\Sc2ccccc2C1=O)c1ccccc1 returned ZTA counter inactive, PAFAH2 inh inactive, EBNA-1 inh inactive, rCAG binder 45, PAFAH1B2 inh inactive, PAFAH1B3 FP inh inactive, rCAG bind conf inactive and DNA CAG counter 11.

Screening data (PubChem BioAssay)
